The list is not random: actives were taken first. Their share in the collection is about 8.8%.
HT1080NT lethal: kills 2HG-producing HT-1080-NT fibrosarcoma cells | HT-1080-NT fibrosarcoma viability, CellTiter-Glo ATP luminescence, 48 h | hit rate 1.6% among 360,000 | AID 686970 | Potency, µM (titrated, usually from 46.1 µM), without a hit: top-dose activity, negative = less viability, hits mostly cytotoxic;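 also: NT is the 2HG producing partner of a matched IDH1 knockdown line; potency is read from the fitted curve at half-maximal effect; 0% = DMSO-treated cells and -100% = media-only wells without cells; nearly all actives have a fitted effect of over 55% in size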
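Toxicity toward the 2HG-producing NT line was scored as %Activity, normalised to DMSO and no-cell wells, from CellTiter-Glo luminescence after 48 hours' treatment.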
KB-V1 MDR tox: KB-V1 MDR subline cytotoxicity; KB-V1 MDR cells viability, CellTiter-Glo, 72 h; Potency, µM (top dose mostly 46.1 µM), usual class: cytotoxic; hit rate 3.4% among 400,000; AID 1347076; also: potency is read from the fitted curve at half-maximal effect; nearly all actives have a fitted effect of over 60% in size
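In this primary screen, KB-V1 cells overexpressing P-gp are incubated with library compounds (lowest to highest concentration) for 72 h at 37 degrees C before a luminescent ATP viability read.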
KB-3-1 tox: kills parental KB-3-1 adenocarcinoma cells | hit rate 1.4% among 400,000 | AID 1347075 | KB-3-1 viability, CellTiter-Glo ATP luminescence, 72 h | Potency, µM (series often up to 46.1 µM), hits mostly cytotoxic; also: potency is read from the fitted curve at half-maximal effect; nearly all actives have a fitted effect of over 60% in size
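Parental KB-3-1 viability, qHTS format: 72 h compound exposure, 37 °C; CellTiter-Glo; media-only wells and DMSO plates as controls; concentration-effect fits on corrected data.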
IL-1B inflam inh: inhibitors of inflammasome signaling (IL-1 beta secretion). THP-1 LPS/ATP IL-1B secretion, AlphaLISA, 16 h; stronger effect = lower value. activity change, % at 57.5 µM. hit rate 4.7% among 360,000; in the data active = activity change below about -50%; inconclusive = mostly about -30% to -49%
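Secreted IL-1B measured by AlphaLISA bead assay after 16 h compound exposure of THP-1 cells; compounds (final up to 57.5 uM) added 1 h before LPS (250 ng/mL) and ATP (1.25 mM) stimulation; lower signal means less secretion.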
HT1080 IDH1KD tx: kills HT-1080 cells with IDH1 knockdown; hit rate 2% among 360,000; Potency, µM (titrated, usually from 46.1 µM), for the others: at the highest dose activity, negative = toxicity, usual class: cytotoxic; AID 686971; HT-1080 IDH1 knockdown viability, ATP luminescence, 48 h;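 also: potency is read from the fitted curve at half-maximal effect; 0% = DMSO wells and -100% = cell-free medium wells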
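Using the IDH1-knockdown HT-1080 line run in the same batch and compound series as the NT line, viability after 48 h at 37 °C was determined by CellTiter-Glo luminescence and expressed as % activity.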
The depositor's hits bear a star; i = inactive; ? = inconclusive; . = no result given; [ ] = another dose, or the depositor's remark. Unless noted, calls follow the shape of the dose curve; as a rule, active = well fitted curve in the direction sought with a large enough effect; inconclusive = small, poorly fitted or top-dose-only effect, or another doubt; inactive = no such curve, though single readings can be large; an effect the other way counts as inactive or inconclusive. Unless noted, % is scaled to controls: 0 for no effect and ±100 for the full control effect.

SMILES | HT1080NT lethal | KB-V1 MDR tox | KB-3-1 tox | IL-1B inflam inh | HT1080 IDH1KD tx
CC1CCCN(C(=O)COc2ccc(Nc3ccccc3)cc2)C1 (configuration not stated) | -6% | i | i | 0 | 0%
O=[N+]([O-])c1ccc2oc(C(O)c3cccc(Cl)c3)cc2c1 (configuration not stated) | -29% | i | i | -93* | -19%
O=C1c2ccccc2C(=O)c2c(O)c(O)cc(O)c21 | 9.2µM* | i | i | -12 | ?
CNCc1ccccc1Sc1cccc2ccccc12 | -14% | 15µM* | ? | -55* | -26%
COc1cc2cc(C(=O)NC(C)c3cccc4ccccc34)c(N)nc2cc1OC (configuration not stated) | 26µM* | i | i | ? | 18µM*
CCOc1ccc2nc(N3CCCC(C(=O)NCc4ccccc4Cl)C3)sc2c1 (configuration not stated) | . | i | i | . | .
Cc1ccc(C)c(N2CCN(C(=O)c3cc(C)nc4c3c(C)nn4-c3ccccc3)CC2)c1 | . | i | i | . | .
CC(C)c1nnc(NC(=O)c2ccc3c(c2)OCO3)s1 | 12% | i | i | -17 | 8%
COc1ccc(C(=O)O/N=C(\N)c2ccc(OC)c(OC)c2)c(OC)c1 | -6% | ? | i | -54* | 0%
O=C(COCc1cc(-c2ccc3c(c2)OCO3)on1)Nc1cccc(O)c1 | . | i | i | . | .
Cc1ccccc1NC(=S)NC1CCN(Cc2ccccc2)CC1 | 10% | ? | i | -1 | 0%
CNC(=O)c1ccc(-n2cccn2)nc1 | 20% | i | i | 9 | 27%
Cc1ccc(S(=O)(=O)NC(=O)Nc2ccc(N(C)C)cc2)cc1 | -29% | i | ? | -80* | ?
CC(SC1=NCCN1S(=O)(=O)c1ccccc1)c1ccccc1 (configuration not stated) | 12% | i | i | 14 | -1%
CCCC(C)NC(=O)C1CCN(S(=O)(=O)c2ccccc2)CC1 (configuration not stated) | 1% | i | i | -13 | 6%
Cc1cc(/C([O-])=C(/C(=S)Nc2ccc(F)cc2)[n+]2ccccc2)c(C)n1-c1ccc(F)cc1 | 0% | 23µM* | i | 8 | -7%
Cc1cc(C)cc(OCC(=O)Nc2ccc(F)cc2)c1 | 13% | i | i | -52* | 14%
CN(Cc1cccs1)C(=O)c1cccc(S(=O)(=O)N2CCCCCC2)c1 | 1% | 18µM* | i | -21 | 7%
COc1ccc(OC)c(NC(=O)CSc2ccc3nnc(-c4cccnc4)n3n2)c1 | 0% | i | i | 12 | -8%
NC(=O)CN1CCN(CCN2C(=O)c3cccc4cccc(c34)C2=O)CC1 | 0% | i | i | 0 | -13%
CN(C)CCC(=O)N1C/C(=C/c2ccccc2)C(=O)/C(=C\c2ccccc2)C1 | ? | i | i | -100* | 0.58µM*
CNc1ccc(Cl)cc1S(=O)(=O)c1ccccc1[N+](=O)[O-] | ? | i | ? | -11 | ?
O=C(Nc1cccc(Br)c1)c1cccc(OC(=S)N2CCOCC2)c1 | -4% | ? | ? | -67* | ?
O=C(COC(=O)CNC(=O)c1ccc(Cl)cc1Cl)NNC(=O)c1ccccc1F | 8% | i | i | 1 | 18%
CCn1c(O)c(C2=c3ccccc3=NC2=O)c2cc(Br)ccc21 | 9% | i | i | -64* | 9%
SMILES | HT1080NT lethal | KB-V1 MDR tox | KB-3-1 tox | IL-1B inflam inh | HT1080 IDH1KD tx
Cc1ccc(-c2cn3c(n2)sc2cc(C(=O)NC4CCCCCC4)ccc23)c(C)c1 | . | i | i | . | .
CCn1c(SCC(=O)Nc2cc(C(C)(C)C)nn2-c2ccccc2)nnc1-c1cccs1 | -4% | ? | i | -83* | -8%
NC(=O)c1ncn([C@@H]2O[C@H](CNC(=O)[C@H](N)CSCc3ccccc3)[C@@H](O)[C@H]2O)n1 | 13% | i | i | 51 | 8%
COc1ccc(NC(=O)Nc2ccc(Cc3ccncc3)cc2)c(OC)c1 | 0% | i | ? | -51* | -10%
CSc1ccccc1NC(=O)CN(Cc1ccc(Cl)cc1)S(C)(=O)=O | -4% | i | i | -63* | 1%
COC(=O)Nc1sc2c(c1C(N)=O)CCCC2 | . | i | i | . | .
NS(=O)(=O)c1ccc(CNC(=O)c2ccc(Cl)c(S(=O)(=O)NCc3ccccc3)c2)cc1 | 9% | i | i | -3 | 0%
Cc1cc(C2(c3ccc(O)c(C)c3)C(=O)Nc3ccccc32)ccc1O | 18µM* | i | ? | ? | -12%[9.24 µM]
O=C(c1cc(COc2c(F)cccc2F)on1)N1CCC(c2ccncc2)CC1 | ? | ? | 23µM* | ? | -26%
COC(=O)CSC1=C(C#N)C(c2ccc(C)o2)CC(=O)N1 (configuration not stated) | ? | ? | 18µM* | 5 | 7.3µM*
O=C(NCCCC1CCCC1)C1CCC(=O)N(Cc2ccc(Cl)cc2)C1 (configuration not stated) | -1% | i | i | -69* | -23%
O=C(NCc1ccc(F)cc1)c1cccc(S(=O)(=O)N2CCCC2)c1 | -5% | 23µM* | i | 6 | 2%
CC(C)OC(=O)N(C)C[C@@H]1OCc2ccccc2-c2c(n(C)c3ccccc23)C(=O)N([C@@H](C)CO)C[C@H]1C | 12% | i | i | 13 | 0%
Cc1cccnc1Nc1nc(-c2ccccn2)cs1 | 1.3µM* | 4.1µM* | 1.5µM* | -111* | 1µM*
CCN(CCC(=O)Nc1ccc(Br)c(C)c1)Cc1ccccc1 | 15µM* | ? | ? | ? | ?
CCc1cc(=O)oc2cc(C)cc(OC(C)C(=O)NCCN3CCOCC3)c12 (configuration not stated) | 9% | i | i | 13 | 8%
N#Cc1ccc(C(=O)Nc2ccccc2-c2nc3ccccc3s2)c(F)c1 | . | i | i | . | .
CCC(=O)N1CCc2cc(S(=O)(=O)NCCC(=O)N3CCN(c4cccc(C)c4)C(C)C3)ccc21 (configuration not stated) | -21% | i | i | -3 | -1%
Cc1ccc(S(=O)(=O)NCCC(=O)N2CCN(C/C=C/c3ccccc3)CC2)cc1 | -4% | i | i | 22 | -12%
Cc1ccc(OCC(=O)N2CCN(C(=O)Cc3ccccc3)CC2)cc1 | -4% | i | i | -5 | -1%
COC(=O)c1c(NC(=O)COC(=O)c2ccc(O)cc2)sc2c1CCCCC2 | 2% | i | i | -79* | -6%
CN(C)S(=O)(=O)c1ccc(N2CCCC2)c(C(=O)N2CCC(C(N)=O)CC2)c1 | 1% | i | i | 0 | 0%
CCN1CCC(O)(C(C(=O)O)c2ccccc2)CC1 (configuration not stated) | -1% | i | i | 3 | 0%
CC(C)(C)c1ccc(C(=O)NCC2CCCN2S(=O)(=O)c2ccccc2)cc1 (configuration not stated) | ? | ? | ? | -57* | -14%
